The record followed here is PubChem BioAssay AID488 (PCMD, 2006).

The whole screen tested about 62,000 compounds, of which about 40 (0.06%) were called active. Cut-off read from the data, not from the text of the source: active = inhibition above about 22% (passing the limit was not always enough); inconclusive = no clear call, values can overlap the other calls. The list comes from a sample in which actives are over-represented; it also holds similar structures and randomly drawn compounds.

The target in this test is Cathepsin B (Homo sapiens) (UniProt P07858). Description: human cathepsin B blockade, pooled library – biochemical, compound mixtures, AMC fluorescence, primary screen (AID 488).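 Note: 0% = enzyme without compound and 100% = no enzyme blank.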 To be noted: Purified cathepsin B, AMC dipeptide fluorescence, hits give high values,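 ten-compound pools at 5 µM per compound and 50 µM total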.
`N#Cc1cccc(NC(=O)CCC2CCCC2)c1`: the inhibition (commonly the relative decrease from the control value, in per cent) was 0.985% (inactive). With `Cc1ccc2cc3cc(C(=O)N4CCCCCC4)oc3nc2c1` the figure was 3.89% (inactive).

Consider `O=C(Cn1cc(C(=O)c2cccs2)c2ccccc21)NCc1cccs1`, for which the inhibition is -1.35% (inactive). Turning to `O=C1CC(c2ccccc2)C(=O)N1c1cccc(O)c1` (stereo unspecified), the inhibition was -1.1% (inactive).

Take `CCCCn1c(CCCNC(=O)CC)nc2ccccc21`: the inhibition is 1.44% (inactive). With `COCC(=O)Nc1nnc(COc2ccccc2)s1`, the inhibition was -8.97% (inactive).

Consider `CCOc1ccc(N=C2SC(C(=O)O)CC(=O)N2C)cc1` (stereo unspecified), for which the inhibition is -1.85% (inactive). Next, `Cn1c(SCC(=O)N2CCOCC2)nnc1-c1ccc(NC(=O)c2ccccc2F)cc1`: -2.64% (inactive). With `Cn1c(=O)cc(SCC(=O)N2CCN(C(=O)c3ccco3)CC2)c2ccccc21` the figure was 2.19% (inactive); with `Cc1ccccc1S(=O)(=O)Cc1ccc(C(=O)NCCN2CCCCC2C)o1` (stereo unspecified), 3.67% (inactive). With `CSC1=N/C(=C\C=C\c2cccs2)C(=O)S1` the figure was 9% (inactive).

Consider `CCOC(=O)CSc1nnc(CNC(=O)c2cccs2)n1-c1ccccc1`, for which the inhibition was 3.94% (inactive). On to `C=CCn1c(N)c(C(=O)OCC(C)C)c2nc3ccccc3nc21`, for which the inhibition is -4.76% (inactive). Next, `CC(C)c1ccc(-c2nn[nH]n2)cc1`: 4.54% (inactive); `CCCn1c(SCC(=O)N2CCc3ccccc32)nnc1-c1ccncc1`: 5.11% (inactive); `CC(=O)Nc1ccc(S(=O)(=O)Nc2ccc(N3CCOCC3)c(F)c2)cc1`: 1.35% (inactive). With `Cn1c(=O)c2c(nc(N3CCCCCC3)n2CC(=O)c2ccc(Br)cc2)n(C)c1=O` the figure was 6.96% (inactive); with `COc1ccc(NS(=O)(=O)c2ccc(NC(C)=O)cc2)cc1OC`, 2.73% (inactive). As for `C=CCN(c1ccc(C(N)=O)cc1)S(C)(=O)=O`, the inhibition is 1.82% (inactive). With `CCOc1ccc(NC(=O)CCS(=O)(=O)c2cccc3nsnc23)cc1` the figure was 1.87% (inactive). Regarding `Cc1ccc(C(C(=O)NC2CCCC2)N(Cc2ccco2)C(=O)CCC(=O)Nc2ccccn2)cc1` (stereo unspecified), the inhibition was 3.21% (inactive). With `Cc1cc(/C=N/n2cnnc2)c(C)n1-c1ccc2ncccc2c1` the figure was 0.4% (inactive); with `CC(C)(C)Nc1c(N)c(=O)oc2ccccc12`, 1.79% (inactive); with `Cn1cccc1Cc1nnc(SCC(=O)NCCc2ccccc2)n1-c1ccc(F)cc1`, 4.42% (inactive).

Take `Cc1ccc(S(=O)(=O)N2CCN(C(=O)CCC(=O)NC3CCCc4ccccc43)CC2)cc1` (stereo unspecified): the inhibition was 1.64% (inactive).

`COc1ccc(-c2nc(CS(=O)CC(=O)N3CCc4ccccc4C3)c(C)o2)cc1` (stereo unspecified): the inhibition was 4.29% (inactive).

Turning to `NC(=O)CSC1=Nc2ccccc2C2=NC(CCC(=O)NCc3ccc(F)cc3)C(=O)N12` (stereo unspecified), the inhibition is 0.205% (inactive). Next, `C/C(Cl)=C\Cn1c(Nc2cccc(C)c2)nc2c1c(=O)n(C)c(=O)n2C`: 5.3% (inactive). As for `Nc1nonc1-c1nc2ccccc2n1Cc1ccc(F)cc1`, the inhibition is 79.6% (active). For `COc1ccc(C(=O)Nc2ccc3c(c2)OCO3)cc1OC`, the inhibition was 1.18% (inactive). Next, `O=C(NCc1cccnc1)c1ccc(CS(=O)(=O)c2ccc(Br)cc2)o1`: 3.93% (inactive); `CCCCn1c(CN2CCN(CCO)CC2)nc2ccccc21`: 2.92% (inactive). Next, `CC1=NCCN1S(=O)(=O)c1ccc(Br)c(C)c1`: -3% (inactive). Next, `Cc1ccc(-c2noc(-c3ccccc3C(=O)NCC3CCCO3)n2)cc1` (stereo unspecified): -4.67% (inactive); `Cc1cc(NC(=O)COC(=O)c2ccc(F)c(S(=O)(=O)N3CCOCC3)c2)no1`: 5.21% (inactive). As for `O=C(NCc1ccc(Cl)c(Cl)c1)c1cccnc1`, the inhibition was -2.21% (inactive). With `O=C(c1ccc(=O)[nH]c1)N(Cc1ccco1)C1(C(=O)NC2CCCCC2)CCCCC1` the figure was 2.12% (inactive). With `COC(C)(C)[C@]12CC(O)(C(C)C)ON1[C@H]1CCCCC1N2O` (stereo partly specified) the figure was -3.22% (inactive). With `c1ccc2[nH]c(-c3nc4ccccc4[nH]3)nc2c1` the figure was -5.47% (inactive); with `Cc1nc2ccc(S(=O)(=O)NC(C(=O)N3CCCCCC3)C(C)C)cc2s1` (stereo unspecified), 6.23% (inactive); with `COc1ccccc1-n1cnc2cc(NS(=O)(=O)c3ccccc3)ccc21`, 4.81% (inactive). For `O=C(/C=N/O)Nc1ccccc1`, the inhibition is 3.15% (inactive). In the case of `c1ccc2c(c1)OCC(c1nn3cnnc3s1)O2` (stereo unspecified), the inhibition is -2.62% (inactive). Next, `CCC1CCCCN1CCNC(=O)c1[nH]c(C)c(C(C)=O)c1C` (stereo unspecified): 4.44% (inactive); `CC(C)(C)NC(=O)NC(=O)COC(=O)Cn1c(C(F)(F)F)nc2ccccc21`: 0.995% (inactive); `CN1CCN(C(=O)C2C3C=CC(C3)C2C(=O)O)CC1` (stereo unspecified): 5.22% (inactive).

On to `CCNc1nc(SCCOc2ccccc2)nc(N(C)C)n1`, for which the inhibition was 3.91% (inactive). Next, `O=C(CCS(=O)(=O)c1cccc2nonc12)NCCc1ccccc1Cl`: 4.8% (inactive); `CCOC(=O)CSc1nnc(CNC(=O)c2cccs2)n1-c1cc(OC)ccc1OC`: 0.53% (inactive). In the case of `CC1Cc2cc(/C(O)=C3\C(=O)C(=O)N(CCN4CCOCC4)C3c3ccccc3F)ccc2O1` (stereo unspecified), the inhibition was 3.23% (inactive). With `Cc1cc(Nc2ccc(Br)cc2F)n2ncnc2n1` the figure was -2.18% (inactive); with `CCn1c(COc2cccc(OC)c2)nnc1SCC(=O)N1CCOCC1`, 2.62% (inactive); with `COc1ccc(OC)c(C(=O)CSc2nnc(-c3cccs3)o2)c1`, -2.44% (inactive). Next, `Cc1cc(C)nc(-n2nc(C)cc2NC(=O)c2ccc(Br)o2)n1`: 6.29% (inactive). Next, `Cc1cc(-n2nc(C)cc2C)n2ncc(-c3ccccc3)c2n1`: -1.95% (inactive). As for `CCOc1ccc(CC(=O)Nc2ccc(S(=O)(=O)Nc3cc(C)on3)cc2)cc1OCC`, the inhibition is 3.38% (inactive). With `COc1ccc(C)c(Cn2c(-c3nonc3N)nc3ccccc32)c1` the figure was 19.5% (inactive). Next, `O=C(CN1C(=O)NC2(CCCCC2)C1=O)NCCC1=CCCCC1`: 4.21% (inactive); `COc1ccc(OCCCC(=O)Nc2nnc(C3CCCO3)s2)cc1` (stereo unspecified): -2.29% (inactive); `Nc1nonc1-c1nc2ccccc2n1CCC(=O)O`: 23.8% (inactive). Next, `CCC(C)Sc1nc(C)nc2c1c(=O)n(C)c(=O)n2C` (stereo unspecified): 2.91% (inactive).
